{
  "source": "PubChem BioAssay AID1236",
  "about": "(Emory University Molecular Libraries Screening Center, 2008)",
  "note": "Out of some 220,000 compounds screened, about 800 (0.36%) were called active.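 How the source made its calls: active means inhibition above about 50% (limit read from the data); inactive means the rest.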 Many of the other results were omitted from the sample, so actives are more common in it than they were.",
  "data": [
    {"system": "calpain II (m-calpain), Sus scrofa", "assay": "m-calpain protease activity blockers – biochemical, fluorogenic peptide substrate, 1536-well, primary screen (AID 1236)", "conditions": "purified calpain II, 30 min, at 16 µM, active compounds read high", "values": [
      {"smiles": "Cc1cc(C)c2nc(-c3cccnc3)cc(C(=O)Nc3ccc(S(=O)(=O)Nc4onc(C)c4C)cc3)c2c1", "inhibition": "55.4% (active)"},
      {"smiles": "COc1cc2sc(C)nc2cc1C", "inhibition": "2.42% (inactive)"},
      {"smiles": "COc1ccc(C(=O)Nc2ccc(S(=O)(=O)Nc3onc(C)c3C)cc2)cc1OC", "inhibition": "29.6% (inactive)"},
      {"smiles": "CCS(=O)(=O)c1cc([N+](=O)[O-])c(Sc2ccccc2N)s1", "inhibition": "3.47% (inactive)"},
      {"smiles": "COc1ccc(/C=C(\\NC(=O)c2ccc(OCC(C)C)cc2)C(=O)OCc2ccco2)cc1", "inhibition": "14.9% (inactive)"},
      {"smiles": "CCn1c(/C=C/Nc2ccccc2)[n+](CC)c2ccc(C(=O)OCC(F)(F)F)cc21", "inhibition": "52% (active)"},
      {"smiles": "Cc1ccc(-n2ncc3c(Nc4cccc(C(=O)O)c4)ncnc32)cc1", "inhibition": "10.2% (inactive)"},
      {"smiles": "O=C1C=CC(=O)N1c1ccc(N2CCCCC2)cc1", "inhibition": "2.8% (inactive)"},
      {"smiles": "CSCc1cc(N2CCOCC2)nc(SCc2ccc(Cl)cc2Cl)n1", "inhibition": "53.9% (active)"},
      {"smiles": "O=C(c1ccc2c(c1)OCO2)N1CCN(C(=O)c2ccco2)CC1", "inhibition": "14.3% (inactive)"},
      {"smiles": "NCCCC[C@@H]1NC(=O)[C@H](CCC(=O)O)NC(=O)c2cc([N+](=O)[O-])cc(I)c2NCC[C@@H](C(N)=O)NC1=O", "inhibition": "-13.1% (inactive)"},
      {"smiles": "O=C(CSc1ccc(C(F)(F)F)cc1[N+](=O)[O-])NCCOc1ccccc1", "inhibition": "-9.45% (inactive)"},
      {"smiles": "COc1ccc(Cl)cc1NC(=O)CN(C)Cc1ccc(OC)c(OC)c1", "inhibition": "30.5% (inactive)"},
      {"smiles": "CC(=O)c1ccc(NC(=O)C2CC(=O)Nc3nc4ccccc4n32)cc1", "note": "(configuration not stated)", "inhibition": "-19.9% (inactive)"},
      {"smiles": "CCCc1cc(-c2n[nH]c(=S)n2Cc2ccccc2)cs1", "inhibition": "67.9% (active)"},
      {"smiles": "O=c1cc(CSc2ccc(Cl)cc2)nc(N2CCOCC2)[nH]1", "inhibition": "-33.8% (inactive)"},
      {"smiles": "Cc1ccc(C)c2c1cc(C)c1nnc(SCC(=O)Nc3cccc(C(=O)O)c3)n12", "inhibition": "-13.6% (inactive)"},
      {"smiles": "O=C(Nc1nnc(C2CC2)s1)c1ccccn1", "inhibition": "-3.35% (inactive)"},
      {"smiles": "CCCN(C(=O)CSc1nnnn1C)c1c(N)n(Cc2ccccc2)c(=O)[nH]c1=O", "inhibition": "-5.69% (inactive)"},
      {"smiles": "COc1ccc(OCC(=O)NNC(=O)c2cccc(C)c2)cc1", "inhibition": "1.17% (inactive)"},
      {"smiles": "COC(=O)Cn1c(O)c(N=NC(=O)OC)c2ccccc21", "inhibition": "-10.4% (inactive)"},
      {"smiles": "Cc1coc2cc3oc(=O)c(CCC(=O)O)c(C)c3cc12", "inhibition": "-98.6% (inactive)"},
      {"smiles": "CCOc1c(Cl)cc(/C=N/O)cc1OC", "inhibition": "-1.32% (inactive)"},
      {"smiles": "CC1=NN(c2ccccc2)C(=O)C1C(=O)c1ccc([N+](=O)[O-])cc1", "note": "(configuration not stated)", "inhibition": "2.01% (inactive)"},
      {"smiles": "COc1cc(NC(=O)c2ccccc2NS(=O)(=O)c2ccc(Cl)s2)cc(OC)c1", "inhibition": "-32.1% (inactive)"},
      {"smiles": "O=P(O)(CP(=O)(c1ccccc1)c1ccccc1)c1ccccc1O", "inhibition": "-11.7% (inactive)"},
      {"smiles": "CC(C)CNC(=S)NC(=O)c1ccc(Cl)cc1", "inhibition": "11.4% (inactive)"},
      {"smiles": "O=C(NCCc1csc(-c2ccccc2)n1)c1ccccc1F", "inhibition": "18.7% (inactive)"},
      {"smiles": "O=c1cc(-c2ccccc2)nc(N2CCCCC2)[nH]1", "inhibition": "-13.8% (inactive)"},
      {"smiles": "COc1ccc(OCC(=O)NNC(=O)c2ccc(-c3ccccc3)cc2)cc1", "inhibition": "-4.48% (inactive)"},
      {"smiles": "CO/N=C/c1ccc(N2CCN(C(=O)c3cccc(Cl)c3)CC2)c([N+](=O)[O-])c1", "inhibition": "53.5% (active)"},
      {"smiles": "CC1=NNC(=O)C1CCC(=O)N/N=C\\c1cccc(Cl)c1", "note": "(configuration not stated)", "inhibition": "-0.56% (inactive)"},
      {"smiles": "CCc1cc(-c2n[nH]c(=S)n2CC(C)C)cs1", "inhibition": "44.2% (inactive)"},
      {"smiles": "CC1CN/C(=C\\C(=O)c2ccc(Br)cc2)C(=O)N1", "note": "(configuration not stated)", "inhibition": "14.4% (inactive)"},
      {"smiles": "CC(=O)c1ccc(NC(=O)N[C@@H](Cc2ccccc2)C(=O)O)cc1", "inhibition": "5.25% (inactive)"},
      {"smiles": "COCCN(Cc1cc2cc3c(cc2nc1Cl)OCO3)C(=O)c1cccc(C)c1", "inhibition": "24.9% (inactive)"},
      {"smiles": "C=CCN(c1ccccc1C(=O)NCC(=O)OCC)S(=O)(=O)c1ccc(C)cc1", "inhibition": "-6.73% (inactive)"},
      {"smiles": "COc1ccccc1NC(=O)c1c(Br)cnn1C", "inhibition": "-19.7% (inactive)"},
      {"smiles": "COc1ccc(C(=O)Nc2cc(C)ccc2NC(=O)COc2ccccc2)cc1", "inhibition": "51.4% (active)"},
      {"smiles": "O=C(Nc1cccnc1)c1cc2cc(Br)ccc2oc1=O", "inhibition": "52.9% (active)"},
      {"smiles": "COc1cc(S(=O)(=O)N(Cc2cccs2)C2CC2)ccc1-n1cnnn1", "inhibition": "26% (inactive)"},
      {"smiles": "Cc1ccc(NC2=C(Cl)C(=O)OC2OC(=O)c2ccccc2C)cc1", "note": "(configuration not stated)", "inhibition": "66.5% (active)"},
      {"smiles": "O=C1Nc2ccc([N+](=O)[O-])cc2C1=Nc1cccc(CO)c1", "inhibition": "21.2% (inactive)"},
      {"smiles": "CCOC(=O)c1ccc2c(c1)nc(C)n2CC", "inhibition": "14.2% (inactive)"},
      {"smiles": "Cc1ccc2nc(-c3ccccc3)cc(C(=O)O)c2c1", "inhibition": "-19.3% (inactive)"},
      {"smiles": "O=C(COC(=O)c1cnccn1)Nc1cccc2ccccc12", "inhibition": "-43.3% (inactive)"},
      {"smiles": "CCOC(=O)Nc1ccc(S(=O)(=O)N(C)C(C)C)cc1", "inhibition": "-5.03% (inactive)"},
      {"smiles": "CC(Sc1nnnn1C1CCCCC1)C(=O)O", "note": "(configuration not stated)", "inhibition": "-11.2% (inactive)"},
      {"smiles": "COc1ccc(OC)c2[nH]c(=O)c(CCNC(=O)C(=O)c3c[nH]c4ccccc34)cc12", "inhibition": "-38.9% (inactive)"},
      {"smiles": "CN(C)CCCSc1ccccc1NC(=O)/C=C/c1ccccc1", "inhibition": "-17.5% (inactive)"},
      {"smiles": "COc1ccc(/C=N/NC(=O)c2ccc(Cl)cc2)cc1COC(C)=O", "inhibition": "38.9% (inactive)"},
      {"smiles": "O=C(NCCNc1ccc([N+](=O)[O-])cc1)c1cccc2c(Br)cccc12", "inhibition": "-5.43% (inactive)"},
      {"smiles": "Cc1ccc(SCC(=O)c2sc(-c3ccccc3)nc2C)cc1", "inhibition": "66.3% (active)"},
      {"smiles": "NC(=O)CC[C@@H]1NC(=O)[C@H](CO)NC(=O)c2cc([N+](=O)[O-])cc(I)c2NCC[C@@H](C(N)=O)NC1=O", "inhibition": "-33.7% (inactive)"},
      {"smiles": "NNC(=O)c1cccc(COCC(F)(F)C(F)F)c1", "inhibition": "20.4% (inactive)"},
      {"smiles": "Cc1nn(Cc2ccc(F)cc2)c(C)c1NC(=O)c1cccnc1Cl", "inhibition": "7.19% (inactive)"},
      {"smiles": "O=C(COc1ccc(S(=O)(=O)N2CCCCC2)cc1)NCc1ccccn1", "inhibition": "-4.04% (inactive)"},
      {"smiles": "CCOc1ccc(C(=O)Nc2nccs2)cc1[N+](=O)[O-]", "inhibition": "0.78% (inactive)"},
      {"smiles": "Cc1nc(-c2ccc(Cl)cc2)sc1C(=O)CBr", "inhibition": "27.7% (inactive)"},
      {"smiles": "O=C(NC(=S)Nc1ccc(NC(=O)c2cccs2)cc1)c1ccc([N+](=O)[O-])cc1", "inhibition": "9.92% (inactive)"},
      {"smiles": "NCCCCCC(=O)N/N=C/c1ccc2nccnc2c1", "inhibition": "-3.28% (inactive)"},
      {"smiles": "c1ccc(-c2cc(N3CCCCC3)c3ccccc3n2)cc1", "inhibition": "50.5% (active)"}
    ]}
  ]
}
